# Only some compounds are listed: those with a hit (about 6.6% of all), similar ones and a draw of the others.
# MCF10A rerep: A quantitative high throughput screen for small molecules that induce DNA re-replication in MCF 10a normal breast cells; Potency, µM (highest dose often 46.1 µM), without a hit: top-dose activity, positive = re-replication, usual class: activators; 350,000 tested, 2.9% active; MCF 10A DNA re-replication, Hoechst nuclear intensity, 48 h; also: % of control where 0% means no effect; nearly all actives have a fitted effect of over 50% in size
# SW480 rerep: A quantitative high throughput screen for small molecules that induce DNA re-replication in SW480 colon adenocarcinoma cells; 340,000 tested, 1.8% active; Potency, µM (top dose mostly 46.1 µM), for the others: at the top dose re-replication activation, most hits filed as activators; AID 624297, 2012; SW480 DNA re-replication, Hoechst DNA content imaging, 48 h; also: % of control where 0% means no effect; nearly all actives have a fitted effect of over 55% in size
#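 Hoechst fluorescence of nuclei (405 nm excitation, 500-530 nm emission) measured by plate-scanning imager after 48 hr compound exposure at 37 C; re-replication scored as increased number of nuclei with elevated intensity.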
# KB-3-1 tox: qHTS assay for MDR1-selective chemotherapeutics: Primary screen using the parental adenocarcinoma cell KB-3-1. KB-3-1 viability, CellTiter-Glo ATP luminescence, 72 h. Potency, µM (doses to about 46.1 µM), most hits filed as cytotoxic. 400,000 tested, 1.4% active; also: % is scaled to controls: 0 for no effect and ±100 for the full control effect; nearly all actives have a fitted effect of over 60% in size
#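 Using CellTiter-Glo luminescence, growth of non-resistant KB-3-1 adenocarcinoma cells is assessed 72 h after pin-tool compound addition at 37 °C. Normalized responses across the concentration series yield fitted curves.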
# PTAP TSG101 blk: qHTS Assay for Iinhibitors of HIV-1 Budding by Blocking the Interaction of PTAP/TSG101 | Fluorescence polarization, FITC-PTAP peptide / Tsg101 binding | 340,000 tested, under 10 active | Potency, µM (doses to about 115 µM), for the others: at the highest dose activity change, negative = inhibition, actives largely listed as inhibitors | Tumor susceptibility gene 101 protein (Homo sapiens), Q99816; active = well fitted inhibition curve with a large enough effect in the main read-out, with a control signal flat, not every such curve was filed as active; inconclusive = small, poorly fitted or top-dose-only effect, or effect the other way, or a change in a side signal; inactive = no such curve, though single readings can be large or run the other way; also: % of control where 0% means no effect
#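 Fluorescence polarization binding of Tsg101 binding domain (10 uM final) to FITC-labeled PTAP peptide (50 nM final) in HEPES pH 7.5 buffer with NaCl, Tween 20, EDTA, TCEP. Compounds added before peptide; binding 20 min at RT.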
# RGS4 inhibitor: Inhibitors of Regulator of G Protein Signaling (RGS) 4: qHTS | Regulator of G-protein signaling 4 (Homo sapiens), P49798 | Transcreener GDP fluorescence polarization, RGS4-accelerated GTP hydrolysis | Potency, µM (top dose mostly 114 µM), without a hit: top-dose activity change, negative = inhibition, most hits filed as inhibitors | 390,000 tested, 0.039% active | AID 504845, 2011; also: % is scaled to controls: 0 for no effect and ±100 for the full control effect; nearly all actives have a fitted effect of over 75% in size
# Target sequence (P49798 whole entry, looked up): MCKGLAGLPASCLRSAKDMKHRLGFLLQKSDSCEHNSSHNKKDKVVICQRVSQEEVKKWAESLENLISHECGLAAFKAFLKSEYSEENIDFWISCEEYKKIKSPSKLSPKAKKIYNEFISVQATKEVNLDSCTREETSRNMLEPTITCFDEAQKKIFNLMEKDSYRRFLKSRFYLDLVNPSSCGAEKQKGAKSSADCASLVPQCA
#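 MLSMR compounds (23 nl, pin-transferred) preincubated 10 min at room temperature with a 500nM (2x) first reagent, then RGS4 at 900nM (2x) plus Transcreener GDP mix added; fluorescence polarization (620/688 nm) read before and after 90 min at 30 °C.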
# KB-V1 cytotox: qHTS assay for MDR1-selective chemotherapeutics: Primary screen using the drug-selected MDR subline cells KB-V1. KB-V1 MDR cells viability, CellTiter-Glo, 72 h. Potency, µM (series often up to 46.1 µM), actives largely listed as cytotoxic. 400,000 tested, 3.4% active. AID 1347076, 2019; also: % is scaled to controls: 0 for no effect and ±100 for the full control effect; nearly all actives have a fitted effect of over 60% in size
#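 KB-V1 cells (P-gp-expressing MDR subline of KB-3-1) in phenol-red-free DMEM with 10% FBS were exposed to library compounds over a concentration series for 72 h at 37 degrees C. Viability read by CellTiter-Glo luminescence; concentration-effect curves fitted after normalization.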
# Active calls of the source: *; i = inactive; ? = inconclusive; · = no result shown; [ ] = another dose, or the depositor's remark. Unless noted, calls follow the shape of the dose curve; as a rule, active = well fitted curve in the direction sought with a large enough effect; inconclusive = small, poorly fitted or top-dose-only effect, or another doubt; inactive = no such curve, though single readings can be large; an effect the other way counts as inactive or inconclusive. Potency is read from the fitted curve at half-maximal effect.
SMILES,MCF10A rerep,SW480 rerep,KB-3-1 tox,PTAP TSG101 blk,RGS4 inhibitor,KB-V1 cytotox
CCOc1ccc(C(=O)Nc2ccc(-c3nc4cc(CC)ccc4o3)cc2)cc1,·,·,·,·,0%,·
C=CCN(CC=C)C(=O)c1cccc(OC2CCN(S(=O)(=O)N(C)C)CC2)c1,5%,0%,i,-2%,-20%,i
COc1cc(/C=C/C(=O)OCC(=O)NCc2ccco2)ccc1O,?,23%,23µM*,-1%,-12%,?
COc1ccc(NC(=O)C2CCN(S(=O)(=O)c3cccc(-c4noc(C)n4)c3)CC2)cc1OC,·,·,i,·,11%,i
Cc1cc(SCC(=O)Nc2ccc(C(F)(F)F)cc2)nc(=O)[nH]1,·,·,i,·,-1%,i
O=C(OC(C(=O)N1CCOCC1)c1ccccc1)c1c2c(nc3ccccc13)CCCC2 (stereo not given),·,·,i,·,·,i
CCNC(=O)COc1ccc(/C=C2\COc3ccccc3C2=O)cc1OC,?,?,i,-10%,?,i
N#CC1=C(N)Oc2cc(N)ccc2C1c1ccc(F)cc1F (stereo not given),21µM*,23µM*,?,-2%,-9%[56.9 µM],?
O=C(Nc1cccc([N+](=O)[O-])c1)c1[nH]ncc1Cl,3%,20%,i,-3%,-2%,23µM*
Cc1cc(C)cc(NC(=O)CNS(=O)(=O)c2ccc3nc(C)sc3c2)c1,·,·,·,·,20%,·
COc1ccccc1NC(=O)N1CC(=O)Nc2sc3c(c2C1c1ccccc1)CCCC3 (stereo not given),·,·,i,·,14%,i
O=C(Nc1nc(-c2ccc([N+](=O)[O-])cc2)cs1)c1c(F)cccc1F,-1%,?,i,-15%,-14%[56.9 µM],i
Cc1cccc(NC(=O)/C=C/c2ccc(Cl)cc2)n1,0%,·,i,0%,-10%,16µM*
Cc1ccc[n+](/C(C(=S)NCc2ccco2)=C(/[O-])c2ccccc2Cl)c1,17%,4%,?,-2%,-48%,i
C=CCN(c1ccccc1OC)S(=O)(=O)c1cccc(C(=O)OCC(=O)N2CC(C)OC(C)C2)c1 (stereo not given),11%,7%,i,-4%,-35%,4.1µM*
Brc1ccc(-c2nn3c(-c4ccco4)nnc3s2)o1,0%,-6%,?,-6%,-38%,16µM*
Cc1ccc(S(=O)(=O)N2CCCc3cc(NC(=O)c4ccc(C(C)(C)C)cc4)ccc32)cc1,·,·,i,·,0%,i
CCOc1ccccc1CNC(=O)c1oc2c(c1C)-c1[nH]ncc1CC2,·,·,·,·,-12%,·
CN(C)CCCN(C(=O)c1ccc(S(=O)(=O)N2CCc3ccccc3C2)cc1)c1nc2ccc(F)cc2s1,4.6µM*,?,?,-8%,-43%,?
C/C(=N/NC(=O)c1ccoc1C)c1ccc(N2CCOCC2)cc1,-3%,-11%,i,-1%,-13%,i
CCN(CC)c1ccc(/C=C(\C#N)C(=O)c2ccc(Br)cc2)cc1,13µM*,?,i,?,-39%,i
Cc1ccccc1CSCC(=O)c1c(N)n(CC(C)C)c(=O)n(C)c1=O,15%,-7%,?,-2%,-5%,18µM*
CCOC(=O)c1cnc(-n2nc(C)cc2C)nc1NC1CCCC1,0%,-14%,i,-4%,-10%,5.2µM*
COc1ccc2c(c1)c1c(c(=O)n(Cc3ccccc3)c(=O)n1CC(=O)Nc1ccc(C)cc1C)n2C,·,·,i,·,-4%,i
CCc1cc2c(=O)c(-c3cnn(-c4ccccc4)c3)c(C(F)(F)F)oc2c(CN(C)C)c1O,-6%,-7%,i,-1%,-9%,1.8µM*

# From PubChem
